The whole screen tested about 340,000 compounds, of which about 3,300 (0.97%) were called active. The entries come from a sample that favours actives as a whole. A number with no mark means an inactive call.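 How the source made its calls: active means maximum activity change below -70%; inconclusive means maximum activity change from -70% to -50%; inactive means maximum activity change above -50%.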
On the % scale 0 is the no-effect control and ±100 the full control effect.

This experiment deals with Potassium voltage-gated channel subfamily H member 2, brain isoform KCNH2 3.1 (human). Kind of experiment: qHTS for Inhibitors of KCHN2 3.1: Mutant qHTS. Particulars: U2OS KCNH2 3.1, thallium flux FluxOr; active compounds read low. The procedure, abridged: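 Thallium flux read-out: FluxOr dye with Red40 quencher in HBSS/HEPES, 45 min at RT. Rate constants from kinetic reads were normalized to positive and negative DMSO controls. Cells: U2OS virally expressing the 3.1 isoform.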
With `O=C(c1cc2cc(F)ccc2[nH]1)N1CCN(c2ccc(F)cc2)CC1`, the activity change was -39.9%.
In the case of `COc1ccc([C@H]2C[C@@H](n3cc(COC(=O)c4ccccc4)nn3)[C@H](O)CN2C(=O)c2cccs2)cc1`, the activity change was 5.99%.
As to `Cc1ccccc1NC(=O)c1cnn(-c2ccccc2)c1NC(=O)c1ccco1`, the activity change was 11.4%.
Consider `N#Cc1ccc(CN2CCN(CC(=O)Nc3ccccc3C(=O)NC3CC3)CC2)cc1`, for which the activity change is -103% (active).
`O=C(Nc1sc2c(c1C(=O)O)CCC2)c1ccccc1F`: the activity change was -113% (active).
Regarding `COCCNC(=O)c1ccc(N2CCC3(CC2)OCCO3)c([N+](=O)[O-])c1`, the activity change was 1.85%.
The result for `Cc1cccnc1NC(=O)CSc1nnc(COc2ccc(C(C)C)cc2)n1C` reads 13.2%; that for `CC(C)N=C1CCCC1C(=S)SSC(=S)C1CCCC1=NC(C)C` (centres undefined), 8.25%.
As to `CC(C)N1C(=O)N(c2ccccc2)C(C)(O)CC1(C)C` (centres undefined), the activity change is -71.4% (active).
For `CCOc1cc(/C=N/Nc2cc(C)nc3ccc(C)cc23)ccc1O`, the activity change is -2.46%.
Consider `N=c1n(CCc2ccccc2)c2ccccc2n1Cc1ccccc1F`, for which the activity change was -48.9%.
Turning to `Cc1ccc(Oc2ccc3c(c2)C(=O)N(c2cccc4cccnc24)C3=O)cc1`, the activity change is -1.2%.
As to `O=C(Cc1cccs1)Nc1nnc(SCc2ccc(F)cc2)s1`, the activity change was 3.31%.
On to `CN(C)CCN(C(=O)CN1C(=O)c2ccccc2C1=O)c1nc2cc3c(cc2s1)OCCO3`, for which the activity change is 4.48%.
As for `COCOCCn1cc(CN2CCS(=O)(=O)N(Cc3ccc(-c4ccc(OC)cc4)cc3)C(CC(C)C)C2=O)nn1` (centres undefined), the activity change is -1.8%.
The result for `Nc1cccc(OCCCCCOc2cccc(N)c2)c1` reads -1.75%; that for `O=C(O)c1c(NC(=O)N2CCCC2)sc2c1CCCC2`, -0.215%; that for `Cc1ccc(C)c(NC(=S)NNC(=O)c2csc(C)c2)c1`, -0.222%.
For `Cc1ccc(NC(=O)Cn2sc3ccccc3c2=O)cc1`, the activity change is 8.97%.
The result for `O=C(NCCOc1ccccc1)c1ccccc1F` reads 2.92%; that for `Cc1ccc(C(c2nnnn2CS(=O)(=O)c2ccc(C)cc2)N2CCC(C(N)=O)CC2)cc1` (centres undefined), 1.37%; that for `CCCN1Cc2cccc(C(=O)NCc3ccccc3)c2C1=O`, -73.5% (active).
For `COc1ccc(CCNC(=O)COC(=O)C2CCCCC2)cc1`, the activity change was 8.75%.
With `CC(Sc1ccc(S(=O)(=O)N2CCN(C)CC2)cn1)C(=O)NC1CCCC(C)C1C` (centres undefined), the activity change was -1.67%.
The result for `CCCCC(=O)Nc1ccc(C(=O)Nc2cc(C(F)(F)F)ccc2Cl)cc1` reads -83.7% (active); that for `COc1cccc(N2CC(NS(=O)(=O)c3cccs3)CC2=O)c1` (centres undefined), -5.41%; that for `CC1CCN(CC(O)COc2ccc(C(=O)c3ccccc3)cc2)CC1` (centres undefined), -6.71%.
On to `c1ccc(Cn2nnc3c(NCC4CC4)ncnc32)cc1`, for which the activity change is -1.53%.
In the case of `O=C(Cc1cccs1)Nc1nnc(C2CC2)s1`, the activity change is -217% (active).
As for `C[C@@H]1CN([C@@H](C)CO)C(=O)c2c(c3ccccc3n2C)-c2ccccc2CO[C@H]1CN(C)C(=O)C1CC1`, the activity change is 14.8%.
For `O=C(Nc1c(-c2ccccc2)nc2c(Br)cc(Br)cn12)c1ccco1`, the activity change was -72.2% (active).
On to `CC(=O)Nc1ccc(CN2CCC(Oc3ccc(C(=O)N4CCCC4)cc3)CC2)cc1`, for which the activity change was 9.17%.
In the case of `COc1ccc(-c2csc(Nc3cccc(C)n3)n2)cc1OC`, the activity change is -0.0615%.
In the case of `Nc1cc(C(=O)N2CCN(c3ccccc3Cl)CC2)ccc1N1CC2CC(C1)c1cccc(=O)n1C2` (centres undefined), the activity change is 6.28%.
In the case of `Nc1nnc(SCC(=O)NC2CCCc3ccccc32)s1` (centres undefined), the activity change is -15.6%.
`O=C(COC(=O)c1ccccc1Cl)NC1CCCCCCC1`: the activity change was -1.39%.
Turning to `O=C(C(c1ccccc1)c1ccccc1)N1CCN(CC(O)COc2ccccc2)CC1` (centres undefined), the activity change was -70.2% (active).
On to `COC(=O)[C@@H](Cc1ccccc1)NC(=O)NCCc1ccccc1`, for which the activity change is -9.89%.
Take `COc1ccc(S(=O)(=O)NCC(c2ccc(C)cc2)N2CCN(C)CC2)cc1OC` (centres undefined): the activity change is -2.06%.
Consider `Cc1ccc(S(=O)(=O)N2C[C@]3(O)C[C@@H]4C(=O)N(c5ccccc5)C(=O)[C@@H]4C[C@]3(OC(=O)NC3CC3)C2)cc1`, for which the activity change was -5.83%.
As for `Cc1cc(Cl)ccc1C(=O)C1CCCN(C(=O)c2ccc3c(c2)OCO3)C1` (centres undefined), the activity change is 1.67%.
Regarding `O=C(CCN1CCN(C/C=C/c2ccccc2)CC1)Nc1cccc(F)c1`, the activity change is -109% (active).
Consider `O=C(NCc1nnnn1-c1ccc(Cl)cc1)c1ccc2c(c1)OCO2`, for which the activity change is -10.1%.
Turning to `Cc1ccc(-c2nc3ccc(Cl)cn3c2Cc2ccccc2)cc1`, the activity change is -5.74%.
Take `CCn1c(CNS(=O)(=O)c2ccc(Cl)cc2)n[nH]c1=S`: the activity change was -7.51%.
Consider `NC1=CC(=O)C(=O)c2cccnc21`, for which the activity change was -3.65%.
The result for `CCc1cc(C(N)=O)c(NC(=O)c2ccc(OC)cc2)s1` reads 3.81%.
Take `O=C(CN1CCN(C(=O)c2cccc(F)c2)CC1)Nc1ccccc1F`: the activity change was -0.253%.
With `CCCCCC(O)(CCN1CCCCC1)c1ccccc1` (centres undefined), the activity change was -102% (active).
For the compound `CC(=O)Nc1ccc(C=Cc2ccc([N+](=O)[O-])cc2)cc1`, the activity change is -16.2%.
The result for `COc1ccc(C2=NS(=O)(=O)N(C)C(C(=O)NC(C)c3ccccc3)=C2)cc1` (centres undefined) reads -85% (active); that for `COC(=O)C(Cc1c[nH]c2ccccc12)NC(=O)CCNC(=O)c1ccco1` (centres undefined), 3.09%; that for `CCCCC(c1nnnn1CS(=O)(=O)c1ccc(C)cc1)N1CCC(C(N)=O)CC1` (centres undefined), 5.52%.
Regarding `C=C(C)COc1ccc(-c2nc(N)ncc2-c2ccccc2OC)c(O)c1`, the activity change is -6.62%.
For `C[C@@H]1CN([C@H](C)CO)C(=O)CCCn2cc(nn2)CO[C@H]1CN(C)S(C)(=O)=O`, the activity change is 21.6%.
Consider `Cc1noc(C)c1S(=O)(=O)N(C)C[C@H]1OCCCC[C@@H](C)Oc2ccc(NC(=O)CCCN(C)C)cc2C(=O)N([C@H](C)CO)C[C@@H]1C`, for which the activity change was 18.2%.
Consider `CCCCN(CCCC)C(=O)CCS(=O)(=O)c1ccc2c(c1)n(C)c(=O)c(=O)n2C`, for which the activity change was -1.58%.
As to `CNC(=O)C[C@H]1C(=O)N(c2ccc(OC)cc2)C[C@@H]1Cc1ccccc1`, the activity change was 6.56%.
Turning to `C[C@H](NC(=O)c1nc[nH]c1C(=O)NCC(=O)OC(C)(C)C)c1ccccc1`, the activity change was -20.8%.
The result for `Cc1ccccc1C#CC1=CC(=O)CC(C)(C)C1` reads -7.29%; that for `CSCCC(NC(=O)COc1ccccc1)C(=O)OCCOc1ccc(Br)cc1` (centres undefined), -21.4%.
The result for `CC(C)(C)n1nnnc1C(c1ccc(Cl)cc1)N1CCSCC1` (centres undefined) reads -3.03%.
On to `N#Cc1cccc(NC(=O)CCC2CCCC2)c1`, for which the activity change was -4.75%.
Consider `CC1=C(C(=O)N2CCOCC2)CC(CC(=O)NCc2ccco2)C(=O)N1Cc1ccc(F)cc1` (centres undefined), for which the activity change is -24.5%.
For the compound `COc1cc(C2C(C(=O)Nc3ccccc3OC)=C(C)Nc3ncnn32)ccc1O` (centres undefined), the activity change is -70.3% (active).
Regarding `CCN(CC)C(=O)C1=C(C)N(Cc2ccc(OC)cc2)C(=O)C(CC(=O)NCc2ccco2)C1` (centres undefined), the activity change was 22.6%.
On to `CCC(=O)c1ccc(OCC(O)CN2CCN(c3cccc(C(F)(F)F)c3)CC2)cc1` (centres undefined), for which the activity change was -77.4% (active).
The result for `CCCNC(=O)C1CC(=O)N(c2ccc(OCc3ccccc3)cc2)C1` (centres undefined) reads -2.11%; that for `CC(C)N(Cc1ccccc1)C(=S)Nc1ccc(OC(F)F)cc1`, -14.2%; that for `Cc1cc2oc(=O)cc(CN3CCN(S(=O)(=O)c4cccs4)CC3)c2cc1C(C)C`, -5.54%.
For `N#CCCN(C(=S)Nc1ccc(Cl)c(Cl)c1)C1CCCCC1`, the activity change is -7.86%.
For the compound `CC(=O)c1ccccc1NC(=O)COC(=O)C1COc2ccccc2O1` (centres undefined), the activity change is -5.39%.
As to `Cc1nn(-c2ncccn2)c2c1C(=O)CC(C)(C)C2Br` (centres undefined), the activity change was -151% (active).
With `Cc1sc2nc(-c3ccccc3F)oc(=O)c2c1C`, the activity change was 9.16%.
The result for `Cc1cccc(C)c1NC(=O)N1CC(C)OC(C)C1` (centres undefined) reads -192% (active); that for `COc1ccc(-c2ccc3[nH]c4c(c3c2)CCN2C[C@H]3[C@H](C)ON(C)[C@H]3C[C@@H]42)cc1`, -3.51%; that for `CCOCCc1nn2c(=O)cc(CSCC(=O)Nc3cccc(C)c3C)nc2s1`, 4.66%.
For `Cc1ccc(-c2ccc(CN3C(C(C)C)C(=O)N(Cc4cn(CCC5OCCCO5)nn4)CCS3(=O)=O)cc2)cc1` (centres undefined), the activity change is -5.44%.
As for `CCc1cc(C(=O)N(CC)CC(=O)Nc2c(F)cccc2F)sc1C`, the activity change is 6.15%.
Turning to `Cc1ccc(OCC(=O)Nc2ccccc2C(=O)NC2CC2)cc1`, the activity change is 21%.
Take `CCOC(=O)N1CCN(CCC(=O)Nc2ccccc2)CC1`: the activity change is 12.9%.
With `COc1cccc(N2CC(NS(=O)(=O)c3ccc(Cl)cc3)CC2=O)c1` (centres undefined), the activity change is 25.6%.
The result for `c1ccc2c(c1)nnn2-c1ccncc1` reads 1.83%; that for `CC(=O)c1ccc(NC(=S)N(Cc2ccccc2)C(C)C2CC2)cc1` (centres undefined), -99.2% (active).

The record behind these values is PubChem BioAssay AID720553 (National Center for Advancing Translational Sciences (NCATS), 2013).
